ssDAF-12 act – S. stercoralis DAF-12 activation, primary screen; HEK293 ssDAF-12/GRIP1 lit1-tk-luc reporter, luminescence; % of 3 µM dafachronic acid response; activation, % at 6.8 µM; 1% of 370,000 active;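 active means activation above the mean over all tested compounds plus 3 SD, cut at about 0.9% in these data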;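 further: 0% = DMSO-only wells and 100% = 3 µM delta7-dafachronic acid wells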
DAX1 inh-1 – inhibits human nuclear receptor DAX1 | HEK293 Gal4-DAX1 luciferase reporter, luminescence | inhibition, % at 6.75 µM | 0.99% of 340,000 active;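 active means inhibition above the mean over all tested compounds plus 3 SD, cut at about 4.2% in these data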;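 further: 0% = DAX1-transfected cells with DMSO and 100% = empty-vector control cells with DMSO; inhibition shows as a rise in luminescence from relieved DAX1 repression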
hgDAF-12 ag – activates the H. glycines DAF-12 receptor ligand-binding domain; 1.8% of 370,000 active; AID 687014; activation, % at 6.8 µM; HEK293 GAL4-hgDAF12 UAS-luciferase reporter, agonist luminescence; normalized to butyrate control;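 active means activation above a cutoff set at the mean of all screened compounds plus 3 SD, cut at about 10% in these data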;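 further: 0% = DMSO wells and 100% = sodium butyrate wells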
hcDAF-12 act – H. contortus DAF-12 activation, primary screen. HEK293 hcDAF-12 lit1-tk-luc reporter, luminescence; 0% DMSO, 100% Δ7-dafachronic acid. activation, % at 6.8 µM. 1.4% of 370,000 active;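 active means activation above the mean of all tested compounds plus 3 SD, cut at about 5.5% in these data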;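 further: 100% = response to 3 µM Δ7-dafachronic acid high control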
DAX1 inh-2 – blocks DAX1 repression of SF-1 activated StAR promoter | inhibition, % at 6.8 µM | HEK293T StAR-luciferase reporter, SF-1/DAX-1 repression relief | 1.1% of 370,000 active;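 active means inhibition above the mean over all tested compounds plus 3 SD, cut at about 3.6% in these data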;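 further: 0% = DAX-1 cells with DMSO and 100% = cells lacking DAX-1 with DMSO; higher inhibition means more luminescence from relief of DAX-1 repression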
DAX1 conf – NR0B1 (human) inhibition, confirmation | inhibition, % at 6.8 µM | HEK293T StAR-promoter luciferase reporter, SF-1/DAX-1 repression | 87% of 2,400 active | shares compounds with DAX1 inh-2;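 active means inhibition above the average of every tested compound plus 3 SD, cut at about 3.8% in these data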;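 further: 0% = DAX-1 cells with DMSO and 100% = no DAX-1 control cells with DMSO; active compounds raise luminescence by relieving repression of the StAR reporter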
Target sequence (P51843 whole entry, looked up): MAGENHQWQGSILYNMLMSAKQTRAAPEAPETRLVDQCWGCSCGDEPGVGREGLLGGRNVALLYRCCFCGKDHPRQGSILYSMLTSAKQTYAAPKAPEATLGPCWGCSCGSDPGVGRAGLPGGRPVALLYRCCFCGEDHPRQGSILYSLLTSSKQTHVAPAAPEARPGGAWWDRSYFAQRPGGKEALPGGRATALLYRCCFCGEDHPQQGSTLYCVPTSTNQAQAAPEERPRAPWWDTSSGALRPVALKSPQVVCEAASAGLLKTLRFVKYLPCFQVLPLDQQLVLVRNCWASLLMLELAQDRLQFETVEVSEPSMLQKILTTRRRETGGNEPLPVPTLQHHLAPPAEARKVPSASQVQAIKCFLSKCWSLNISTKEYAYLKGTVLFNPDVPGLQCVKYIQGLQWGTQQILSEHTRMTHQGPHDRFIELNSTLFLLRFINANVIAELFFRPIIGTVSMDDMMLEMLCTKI
SF1 AF2mut Luc – counter-screen for DAX1 inhibitors: nonselective inhibitors with SF-1 AF2 mutant; shares compounds with DAX1 inh-2; HEK293 StAR-luciferase, luminescence; inhibition, % at 6.8 µM; 78% of 2,400 active; AID 652136;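 active means inhibition above the mean of all tested compounds plus 3 SD, cut at about 3% in these data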;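 further: 0% = DAX-1 transfected cells with DMSO and 100% = cells without DAX-1 with DMSO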
LXRb hcDAF ctr – activates human LXR-beta, counter-screen for hcDAF-12 agonists | activation, % at 6.8 µM | HEK293 Gal4-LXR tk-luc reporter, luminescence, 24 h; normalized: DMSO 0%, positive control 100% | 3,400 tested, under 10 active | shares compounds with hcDAF-12 act | AID 743027;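 active means mean percent activation of the reporter above a cutoff set as the average over tested compounds plus their standard deviation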
hcDAF12 ag – hcDAF-12 agonism, confirmation assay. shares compounds with hcDAF-12 act. activation, % at 6.8 µM. HEK293 hcDAF-12 lit1-tk-luc reporter, luminescence; % of Δ7-dafachronic acid response. 61% of 3,400 active;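 active means mean activation across triplicate tests above the threshold derived from the earlier primary screen, cut at about 5.5% in these data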;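 further: 0% = DMSO only wells and 100% = 3 µM Δ7-dafachronic acid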
The depositor's hits bear a star; . = not tested or not shown; ! = a repeat was not active. Rows were chosen to be rich in hits. Some 4.1% of all compounds tested hit in one or more screens of this group.

SMILES	ssDAF-12 act	DAX1 inh-1	hgDAF-12 ag	hcDAF-12 act	DAX1 inh-2	DAX1 conf	SF1 AF2mut Luc	LXRb hcDAF ctr	hcDAF12 ag
CCOC(=O)c1sc(=NC(=O)c2ccccc2Br)n(C)c1C	0.8	1.3	11.4*	12.8*	7.4*	9.6*	4.2*	1.7	10.1*
c1ccc(-c2cn3c4c(sc3n2)CCCC4)cc1	0.2	-2.9	4.8	8.5*	6.2*!	10.0*	1.5	1.5	18.8*
COc1ccc2oc(C(=O)NCC3CCCO3)c(C)c2c1 (configuration not stated)	0.6	1.3	6.4	11.8*	6.5*	5.1*	2.2	0.6	6.5*
O=C(Nc1ccccc1)c1ccncc1	-0.9	-0.6	-0.8	-0.6	0.1	.	.	.	.
COc1ccc(CN2C(=O)[C@@](O)(c3cccn3C)c3cc(Br)ccc32)cc1	-0.3	.	-3.0	-3.3	-1.6	.	.	.	.
O=C(NCCc1ccccc1)OCc1cn(-c2cccc(F)c2F)nn1	0.0	.	2.0	-0.4	0.7	.	.	.	.
CCC1CCC/C1=N\NC(=O)c1ccccc1Cl (configuration not stated)	-0.4	.	2.6	0.0	0.1	.	.	.	.
Clc1ccc(-c2nnc(-c3cccc4ccccc34)o2)cc1	0.9	-0.1	1.9	3.5	2.7	.	.	.	.
Oc1ccccc1/C=C/c1noc(-c2ccccc2O)n1	3.9*	7.5*	17.9*	15.2*	6.1*	12.6*	9.3*	1.1	12.1*
Cc1cccc(N/C=C/C(=O)c2cccs2)c1C	2.9*	0.5	12.7*	14.8*	6.3*	14.4*	7.3*	1.6	20.6*
COc1ccc(C2NC(=S)NC3=C2CCCC3=C2SCCS2)cc1 (configuration not stated)	0.3	5.0*	50.2*	7.9*	88.0*	12.9*	1.9	0.1	2.2
Fc1ccc(N2CCN(c3nc(-c4ccco4)cc(C(F)(F)F)n3)CC2)cc1	-1.2	0.1	-0.4	2.4	-0.2	.	.	.	.
COc1ccccc1-c1nc(-c2ccc(Br)o2)no1	4.5*	2.3	19.8*	26.3*	7.9*	17.3*	8.2*	2.2	21.3*
COc1ccc(-c2coc3cc(OC4OC(CO)C(O)C(O)C4O)ccc3c2=O)cc1 (configuration not stated)	0.4	1.5	8.7	1.9	2.5	.	.	.	.
COc1ccc(C(=O)N=c2sc3ccccc3n2C)cc1	2.8*	4.7*	16.3*	13.0*	5.8*	10.5*	7.0*	1.5	19.0*
O=C(Nc1nc2ccc(F)cc2s1)C1=COCCO1	0.1	-3.4	2.8	4.9	7.5*	7.6*	3.1*	.	.
Cc1ccccc1N=CC1=C(O)c2ccccc2C1=O	2.1*	-2.5	11.2*	15.1*	5.5*	5.8*	-1.3	0.9	8.3*
COP(=O)(O)C(COCCC(CC(C)C)NC(=O)OCc1ccccc1[N+](=O)[O-])NC(=O)OCc1ccccc1 (configuration not stated)	-2.0	.	5.9	-0.2	.	.	.	.	.
O=C(O)c1ccc(N/N=C/c2cc3cc4c(cc3nc2Cl)OCCO4)cc1	2.9*	-5.1	24.2*	11.7*	7.3*	25.3*	9.6*	3.1	20.5*
CN(C)c1ccc(/C=N/NC(=O)c2ccco2)cc1	1.2*	0.1	13.5*	10.3*	4.6*	13.8*	7.1*	0.9	5.4
O=C(N/N=C/c1sc(=O)[nH]c1-[n+]1ccc2ccccc2c1)c1ccccc1[O-]	0.6	0.6	5.4	8.4*	4.9*	0.4	1.2	-0.1	1.8
COc1cccc(-c2nc3n(n2)CCc2ccccc2-3)c1	2.0*	4.3*	20.2*	16.5*	8.3*	7.5*	4.1*	1.3	16.4*
Cn1c(=O)cc(OCC(=O)N2CCN(c3ccccc3Cl)CC2)c2ccccc21	-1.5	.	1.9	-0.8	-1.4	.	.	.	.
O=C1Cc2c([nH]c3ccc(Br)cc23)-c2ccccc2N1	0.1	3.5	11.4*	10.7*	7.5*	6.4*	-5.6	1.6	8.5*
COc1ccc(S[C@]2(C(=O)N3CCN(C(C)=O)CC3)CC(=O)N(S(=O)(=O)c3ccc(F)cc3)[C@@H]2c2ccc(OC)cc2)cc1	-1.6	.	1.4	-1.4	-1.9	.	.	.	.
SMILES	ssDAF-12 act	DAX1 inh-1	hgDAF-12 ag	hcDAF-12 act	DAX1 inh-2	DAX1 conf	SF1 AF2mut Luc	LXRb hcDAF ctr	hcDAF12 ag
C/C(C=NNC(=O)CSc1nc2ccccc2n1C)=C\c1ccccc1	-1.3	.	0.2	-0.8	-1.1	.	.	.	.
O=C(Nc1cccnc1)Nc1ccc2c(c1)OCO2	-0.2	0.9	7.8	5.4	1.0	.	.	.	.
CCC(NC(=O)c1ccc2c(ccn2Cc2cccc(-c3ccc(C(=O)O)cc3)c2)c1)c1ccccc1 (configuration not stated)	-0.6	.	-2.2	1.1	-1.6	.	.	.	.
O=C(NN=C1CCCC1)c1ccccc1[N+](=O)[O-]	-1.1	1.6	-2.1	0.4	-0.1	.	.	.	.
COc1ccccc1NC(CC(=O)c1ccccc1)C(=O)OCC(=O)c1ccc(F)cc1 (configuration not stated)	2.7*	0.8	18.2*	17.6*	6.2*	15.0*	6.6*	2.6	19.0*
Cc1cccc(-c2nnc(-c3cccc4ccccc34)o2)c1	1.2*	6.4*	11.1*	7.0*	5.4*	10.0*	8.5*	1.6	8.7*
O=C1C(=C2SCCCS2)CC/C1=C\c1ccc(F)cc1	-1.1	-1.1	2.3	3.8	1.1	.	.	.	.
NNC(=O)c1nc2ccccc2s1	0.4	1.4	5.4	2.1	3.2	.	.	.	.
O=C1CCC(/C=C/c2ccccc2)=NN1	-0.8	-0.3	2.8	-0.2	0.8	.	.	.	.
O=c1oc2ccccc2cc1-c1nc2c(s1)CCCC2	0.8	0.2	12.1*	10.4*	5.0*	5.2*	-0.6	1.3	14.2*
Cc1cc(-c2nc3ccccc3s2)ccc1N	3.1*	-2.5	11.8*	14.7*	6.7*	10.3*	3.1*	2.0	20.9*
c1ccc(-c2noc(-c3cccc4ccccc34)n2)nc1	3.0*	-0.8	12.7*	18.3*	5.5*	12.2*	4.6*	2.1	19.6*
Cc1ccc(-n2nc3ccc(NC(=O)C(C)C)cc3n2)cc1	1.0*	2.5	17.3*	9.8*	5.1*	15.8*	7.7*	1.7	6.8*

Screening data: PubChem BioAssay, The Scripps Research Institute Molecular Screening Center
